The assay has as its system HL-60(TB) leukemia. Put plainly: NCI-60 one-dose screen, 48 h (100 = growth as untreated, 0 = no growth, -100 = all killed). The note with it: 10 µM unless noted.

The panel holds about 83,000 compounds, 20% with a hit somewhere; the sample as a whole holds those more often.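 Percent growth is the endpoint: 0 to 100 indicates growth inhibition (40 means 60% inhibition), 0 means no net growth, and negative values indicate cell death.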 A number with no mark means an inactive call. The source made the active and inactive calls. Rule for the calls: active = growth percent below 10; inactive = the rest.

For `Nc1nc(Nc2ccccc2SSc2ccccc2Nc2nc(N)nc(-c3cccc(Br)c3)n2)nc(-c2cccc(Br)c2)n1`, the growth was 83%. As to `O=C1Nc2ccc(Cl)cc2/C1=C/c1ccc(OCc2ccc(Br)cc2F)cc1`, the growth was 98%.

Consider `C[C@H]1[C@H](C)CC[C@]2(COC(=O)c3cccnc3)CC[C@]3(C)C(=CC[C@@H]4[C@@]5(C)CCCNC(C)(C)[C@@H]5CC[C@]43C)[C@H]12`, for which the growth was 23.9%. Take `O=C(CSc1nnc(-c2ccc(Cl)cc2)n1-c1ccccc1)Nc1ccc(F)cc1`: the growth is 95.3%. The result for `C=C1CCc2nc(SCC(=O)O)ccc2N1` reads 96%; that for `O=c1[nH]c(CNc2ccc(NCc3c(-c4ccccc4)no[n+]3[O-])cc2)nc2c1cnn2-c1ccccc1`, 63.1%.

`CSc1ccc(C(=NNS(=O)(=O)c2ccc(C)cc2)c2ccc(Cl)cc2)cc1`: the growth was 97.1%.

`O=C(O)c1ccc(-n2c(=O)n(-c3cccc(C(F)(F)F)c3)c(=O)c3cc(-c4ccc(F)cc4F)ccc32)cc1`: the growth is -41.4% (active). The result for `C#C[C@]1(O)CC[C@H]2[C@@H]3CC=C4c5sc(Nc6ccc(C)cn6)nc5CC[C@]4(C)[C@H]3CC[C@@]21C` reads -43.3% (active). In the case of `Fc1ccc(-c2cc3nc(C(Cl)Cl)nc(-c4ccc(Cl)cc4)n3n2)cc1` it was -4.23% (active); in that of `NC(N)=NS(=O)(=O)c1ccc(N=NC2C(=O)NN(c3ccccc3)C2=O)cc1` (stereo not given), 107%. With `O=C1NC(=C(Cl)Cl)/C(=N/S(=O)(=O)N2CCCCC2CC2(C(F)(F)F)N=N2)N1` (stereo not given), the growth is 1.49% (active). On to `Cc1ccc(/C=C/CC(=O)Nc2ccc(C(=O)Nc3ccc(F)cc3N)cc2)cn1`, for which the growth is 8.39% (active). The result for `C=C(C)[C@@H]1CC[C@]2(COP(=O)(OCC)OCC)CC[C@]3(C)[C@H](CC[C@@H]4[C@@]5(C)CC[C@H](OP(=O)(OCC)OCC)C(C)(C)[C@@H]5CC[C@]43C)[C@@H]12` reads 16.2%. In the case of `Brc1ccc(-c2cc(-c3ccc4c(c3)OC=CO4)n[nH]2)s1` it was 78.8%. `O=C(N/N=C/c1ccc([N+](=O)[O-])s1)c1[nH]c2ccc(Br)cc2c1-c1ccccc1`: the growth was -28.9% (active). The result for `CC/C(=C/c1c(O)cccc1OC)c1ccc2c(OC)cccc2[o+]1` reads 106%. The result for `CCC(=C(c1ccc(OCCN(C)C)cc1)c1ccc(OCCN(C)C)cc1)c1ccc(Cl)cc1` reads -59.5% (active); that for `CCCC(=O)NC(c1ccc2c(c1)OC(F)(F)O2)c1cc(C)c2cccnc2c1O` (stereo not given), -4.8% (active). In the case of `CNC(=O)c1cc(Oc2ccc3nc(NC(=O)c4ccc(N5CCOCC5)c(C(F)(F)F)c4)sc3c2)ccn1` it was 94.2%. With `CC1=C(C)C(=O)C(Nc2cccc(C(F)(F)F)c2)=C(Cl)C1=O`, the growth is 38.5%. In the case of `C=CCn1c(SCC(=O)Nc2ccc(C(=O)/C=C/c3ccc(C)cc3)cc2)nnc1-c1c[nH]c2ccccc12`, the growth is 98.4%. In the case of `CCCCCc1ccc(S(=O)(=O)Nc2cc(-c3csc(NC(=O)CN4CCN(C)CC4)n3)ccc2OC)cc1` it was -52.4% (active); in that of `CNC1CCc2c(sc(NC(=O)c3ccc(C(C)(C)C)cc3)c2C(N)=O)C1` (stereo not given), -69.3% (active). For the molecule `O=C(N/N=C/c1ccc(Cl)s1)c1[nH]c2ccc(Br)cc2c1-c1ccccc1`, the growth is -44.1% (active). Consider `NS(=O)(=O)c1cccc(Nc2nc(SCC(=O)c3ccc(Cl)cc3)nc3ccccc23)c1`, for which the growth is 90.9%.

Regarding `OCC(Nc1ncnc2ccc(-c3cnc4cnccn34)cc12)c1ccccc1` (stereo not given), the growth was 78.1%. In the case of `CCNC(=O)Oc1ccc(/C(=C(/C)c2ccccc2)c2ccc(OCCN3CCCCCC3)cc2)cc1` it was -19.2% (active); in that of `Oc1ccc(CSc2nnc(-c3ccccc3)o2)c2cccnc12`, 7.7% (active).

Consider `O=C(CNc1nc(-c2cccc([N+](=O)[O-])c2)cs1)Nc1cccc([N+](=O)[O-])c1`, for which the growth is -9.99% (active). In the case of `Brc1cccc(/C=N/Nc2nc(N/N=C/c3cccc(Br)c3)nc(N3CCOCC3)n2)c1` it was -10.2% (active); in that of `NC(=O)c1cccc(-n2ccc3cc(NC(=O)Nc4ccc(N5CCOCC5)c(C(F)(F)F)c4)ccc32)n1`, -52.2% (active). In the case of `CC(O)c1cccc(/C(N)=N/C(N)=N/c2nc3ccccc3s2)c1` (stereo not given) it was 84.5%; in that of `C/C(=N/NC(N)=S)c1ccc(Nc2nc(SCC(C)C)nc(-c3ccc(F)cc3)c2C#N)cc1`, 73.9%. Consider `COC(=O)c1ccc(NC2=C(Cl)C(=O)c3nc(C)ccc3C2=O)cc1`, for which the growth is 21.2%. Consider `O=C(CSc1nnc(-c2ccc(Cl)cc2)n1-c1ccccc1)Nc1ccc(Br)cc1`, for which the growth was 81.4%.

`COc1ccc(C(=O)/C=C/c2ccc(Oc3nc(NCCO)nc(N4CCOCC4)n3)c(OC)c2)cc1`: the growth is 15.5%.

`C=C(C)C(=O)O[C@H]1C[C@@]2(C)OC(=CC2=O)[C@H](C)[C@H](O)[C@H]2OC(=O)C(=C)[C@@H]21`: the growth was 14.3%. For `O=C(Oc1ccc2ccc(=O)oc2c1)c1ccc(Cl)cc1`, the growth is 106%. The result for `Cc1[nH]nc2ncc(C#Cc3cncc(C(=O)Nc4ccc(CN5CCN(C)CC5)c(C(F)(F)F)c4)c3)cc12` reads 13.6%.

Turning to `CCN1C/C(=N\S(=O)(=O)c2ccccc2)N(CC)C1=S`, the growth was 100%. The result for `COc1cc2nc(Cl)nc(Nc3cccc(C4=Nc5c(N)nc(N)nc5NC(c5ccccc5)C4)c3)c2cc1OC` (stereo not given) reads 66.4%; that for `Clc1cccc(/C=N/Nc2nc(N/N=C/c3cccc(Cl)c3)nc(N3CCOCC3)n2)c1`, -9.74% (active); that for `Nc1nc(N)c2c(n1)NC(c1ccc(C(F)(F)F)cc1)CC(c1ccc(Nc3nc(NCCO)nc(Nc4ccc(Cl)cc4)n3)cc1)=N2` (stereo not given), -28.3% (active). `CCC(CC)N1C(=O)/C(=c2\sc3n(c2=O)NC2C(N=3)N(CC)C(=O)N2CC)c2ccccc21` (stereo not given): the growth is 26.5%. Consider `CNC(=O)c1cc(N2CCc3cc(NC(=O)Nc4ccc(N5CCOCC5)c(C(F)(F)F)c4)ccc32)ccn1`, for which the growth was 13%. The result for `Cc1[nH]c(C(=O)Nc2ccc(S(=O)(=O)N3CCCCC3)cc2OCCOCCOCCOCCOCCOCCOCCOCCOCCOc2cc(S(=O)(=O)N3CCCCC3)ccc2NC(=O)c2[nH]c(C)c3c2CCCCC3=O)c2c1C(=O)CCCC2` reads 10.7%; that for `Cc1cn(-c2cc(NC(=O)c3cncc(C#Cc4cnc5ccc(OCCCS(C)(=O)=O)nn45)c3)cc(C(F)(F)F)c2)cn1`, -6.15% (active); that for `CC(=O)c1sc(Nc2cccc(Nc3nc(C)c(C)s3)c2)nc1C`, 34.2%. As to `CNC(=O)c1cc(Oc2ccc3nc(NC(=O)c4cccc(C(F)(F)F)c4)sc3c2)ccn1`, the growth is 143%. In the case of `O=C(CCN1C(=O)/C(=C/c2ccccc2F)SC1=S)N1CCOCC1` it was 82.7%. The result for `Clc1ccc2[nH]cc(-c3nn4cc(-c5cccnc5)nc4s3)c2c1` reads 86.2%. In the case of `Nc1nc(Nc2ccccc2SSc2ccccc2Nc2nc(N)nc(-c3ccc4ccccc4c3)n2)nc(-c2ccc3ccccc3c2)n1`, the growth is 112%. The result for `Oc1[nH]c2ccccc2c1Nn1c(N=N/C=c2/ccc3c(c2)C=NN=3)n[nH]c1=S` reads 139%; that for `CC(C)(C)Nc1nc2c(OCCc3ccccc3)cccn2c1-c1ccc(Cl)cc1`, -27.8% (active); that for `Cn1c2ccccc2c2c3c(c4c5ccc(Br)cc5oc4c21)C(=O)N(O)C3=O`, 73%. In the case of `C[C@H]1OCC2(CCN(c3cnc(C(=O)Nc4cc(F)cc5cccnc45)cn3)CC2)[C@H]1N` it was 18.9%; in that of `NC(N)=Nc1ccc(Nc2cccc(Oc3ccc(Cl)c(C(F)(F)F)c3)c2)cn1`, -67.4% (active).

On to `Cc1ccc(CSC2=C(Cl)CN(c3ccc(Cl)cc3)C2=O)cc1`, for which the growth is 110%.

As for `O=C1C(SCc2ccccc2)=C(Cl)CN1c1ccccc1`, the growth is 72.6%. `O=C(CSc1nnc(-c2ccc3nc(-c4ccccc4)[nH]c3c2)o1)Nc1ccc(C(=O)/C=C/c2ccccc2)cc1`: the growth is 109%. In the case of `O=C(CSc1nc2ccccc2c(=O)n1-c1ccc(S(=O)(=O)Nc2ccc(Cl)nn2)cc1)Nc1ccc(S(=O)(=O)Nc2ccc(Cl)nn2)cc1` it was 96.4%. For `CC(=O)c1ccc(Nc2nc(SC(C)C)nc(-c3ccccc3)c2C#N)cc1`, the growth is 83.8%. In the case of `C/C(=N\NC(=O)/C=C/CC(=O)O)c1nnn(-c2ccc([N+](=O)[O-])cc2)c1C` it was 98%; in that of `N#Cc1c(-c2cccs2)cc(-c2cnccn2)nc1SCC(=O)NNC(=S)Nc1ccc(F)cc1`, 122%. The result for `COc1ccc(NC2=C(Br)C(=O)C(C)=C(C)C2=O)cc1OC` reads -34.6% (active); that for `Nc1nc(Nc2ccccc2SSc2ccccc2Nc2nc(N)nc(-c3ccccc3)n2)nc(-c2ccccc2)n1`, 62.1%; that for `C/C(=C(/c1ccc(Cl)cc1)c1ccc(OCCN)cc1)c1ccc(C)cc1`, 102%. For `Cc1cc2nc3c4cc(C#N)ccc4n(CCN(C)C)c3nc2cc1C`, the growth is -35.7% (active). With `CCCc1[nH]c(-c2cc(N)ccc2Cl)c2c1C(=O)CCCC2`, the growth was 92.4%. For `C#C[C@]1(O)CC[C@H]2[C@@H]3CC=C4c5sc(-c6ccccn6)nc5CC[C@]4(C)[C@H]3CC[C@@]21C`, the growth was 41.4%.

`Cn1c(SCC(=O)Nc2ccc(-c3nc4ccc([N+](=O)[O-])cc4[nH]3)cc2)nc2ccccc2c1=O`: the growth is 91.1%. For the molecule `COc1ccc(/C=N/NC(=O)CSc2nc(-c3cnccn3)cc(-c3cccs3)c2C#N)cc1OC`, the growth is 101%.

As to `COc1ccccc1-n1cc(C#N)c(N)c1C(=O)c1ccc(Br)cc1`, the growth was 35.8%.

As for `Oc1cccc2ccc(-c3nnc(SCc4ccc(O)c5ncccc45)o3)nc12`, the growth is 13.7%.

(Values after PubChem BioAssay (NCI).)
